Compound activity as filed in PubChem BioAssay.
The list is not random: actives were taken first. Their share in the collection is about 13%.
HSD17B inh = blocks hydroxysteroid 17-beta dehydrogenase activity. actives 7.6% (n = 75,000). recombinant HSD17B10, NADH fluorescence kinetic. AID 893. Potency, µM (top dose mostly 57.1 µM), hits mostly inhibitors. Q99714;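 further: the protocol describes HADH2 (HSD17B10) and not the HSD17B4 of the title; nearly all actives have a fitted effect of over 70% in size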
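Enzyme plus compound, 15 min room temperature; substrate mix added (NAD+ 1 mM, beta-hydroxybutyryl-CoA 90 uM final); plates read kinetically for NADH fluorescence. HADH2 was His-tagged, E. coli-derived, 20 nM.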
4MU fluor = compound fluoresces in the 4-MU spectral region | compound autofluorescence, 340/450 nm, 4-MU equivalents; active compounds read high | max dye-equivalent concentration, M | actives 11% (n = 59,000) | AID 589; in the data active means max dye-equivalent concentration above about 10 nM; inconclusive means mostly about 1.1 nM to 9.6 nM
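Intrinsic fluorescence at 340/450 nm (ex/em) was read after 15 min at room temperature in pH 8.0, 100 mM Tris. Each compound concentration expressed as 4-MU-equivalent concentration from a six-point 4-MU standard series on each plate.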
HADH2 inh = HADH2 (human) dehydrogenase inhibition. Potency, µM (doses to about 57.1 µM), hits mostly inhibitors. AID 886. recombinant HADH2, NADH fluorescence, beta-hydroxybutyryl-CoA. actives 3.4% (n = 73,000); further: nearly all actives have a fitted effect of over 60% in size
Target sequence (Q99714 whole entry, looked up, one chain of several): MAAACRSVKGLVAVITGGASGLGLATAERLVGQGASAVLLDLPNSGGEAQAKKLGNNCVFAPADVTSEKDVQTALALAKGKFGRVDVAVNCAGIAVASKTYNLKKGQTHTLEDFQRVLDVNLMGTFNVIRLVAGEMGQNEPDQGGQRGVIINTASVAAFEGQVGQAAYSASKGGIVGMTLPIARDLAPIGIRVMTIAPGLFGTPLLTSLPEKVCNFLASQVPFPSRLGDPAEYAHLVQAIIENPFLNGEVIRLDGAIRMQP
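E. coli-expressed His-tagged HADH2 tested at 20 nM in alkaline Tris buffer (pH 9.0); oxidation of 90 uM beta-hydroxybutyryl-CoA with 1 mM NAD+ tracked fluorimetrically for 4 min.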
A350 fluor = compounds fluorescent in Alexa 350 spectral region | actives 11% (n = 59,000) | Compound autofluorescence, 340/450 nm, Alexa 350 dye-equivalents; active compounds read high | max dye-equivalent concentration, M | AID 590; in the data active means max dye-equivalent concentration above about 10 nM; inconclusive means mostly about 1.1 nM to 9.6 nM
AID923 = qHTS Assay for Allosteric/Competitive Inhibitors of Caspase-1: Spectroscopic Profiling in AFC Spectral Region; Potency, µM (doses to about 57.5 µM), usual class: activators; actives 1.1% (n = 75,000); compound fluorescence, AFC spectral region (405/520 nm); AID 923, 2007
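Baseline compound fluorescence (AFC region, 405 nm ex/520 nm em) taken from the intercept of kinetic reads with 50 nM caspase-1 and 5 uM Ac-WEHD-AFC; normalized to an on-plate AFC standard curve; compounds titrated up to 57 uM.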
A number is an active result; . = inactive; ? = inconclusive; / = no result shown; [ ] = dose if it differs, or a comment. Unless noted, the call rests on the fitted dose curve; in most records, active means well fitted curve in the direction sought with a large enough effect; inconclusive means small, poorly fitted or top-dose-only effect, or another doubt; inactive means no such curve, though single readings can be large; an effect the other way counts as inactive or inconclusive.

SMILES	HSD17B inh	4MU fluor	HADH2 inh	A350 fluor	AID923
Cc1ccc(CNC(=O)[C@H]2C[C@@H]2[C@H](NP(=O)(c2ccccc2)c2ccccc2)c2ccccc2)c(F)c1F	.	/	.	/	.
Cc1ccc2c(c1)C(N1CCN(C)CC1)=Nc1cccnc1N2	.	.	.	.	.
C#CCCCO/N=C1/C[C@@H](O)[C@@H](O)[C@@H]2[C@@H]3C(=O)N(C(C)(C)C)C(=O)[C@H]3CC[C@H]12	.[11.4 µM]	/	.[11.4 µM]	/	.[11.5 µM]
COc1cc(OC)cc(-c2nc(-c3cc4cc(C)ccc4nc3OC)no2)c1	.	2.3e-08M	.	2.8e-08M	.
COC(=O)c1[nH]c2cccc(OC)c2c1NC(=O)CN1CC2(C)CC1CC(C)(C)C2 (stereo not given)	25µM	?	?	?	.
CCOC(=O)CCC(NC(=O)c1cncc(O)c1)C(=O)OCC (stereo not given)	25µM	?	25µM	?	.
N#Cc1cccc(NC(=O)Nc2cccs2)c1	25µM	.	?	.	.
COc1ccccc1CN1CCCC2(CCN(C(=O)c3cccc(F)c3)CC2)C1	.	.	.	.	.
O=C(CC1(O)C(=O)N(Cc2ccccc2)c2ccccc21)c1ccncc1 (stereo not given)	16µM	.	.	.	.
CC(=O)c1cc2c(cc1NC(=O)c1ccc(-n3nc(C)cc3C)cc1)OCO2	25µM	6.6e-07M	.	7.2e-07M	.
COc1cccc(-c2nc(N(C)Cc3ccco3)c3ccccc3n2)c1	?	.	?	.	.
CC1=C(C)NC(=S)SC1	.	.	7.9µM	.	.
Cc1cc(C)n(-c2ccc(C(=O)NC3=NCCS3)cc2)n1	.	.	.	.	.
CCSc1nc2cc(C(=O)OC)ccc2c(=O)n1CC	?	1.4e-08M	.	1.5e-08M	.
COC(=O)c1[nH]c2ccccc2c1NC(=O)CN1CCCCCC1	.	.	.	.	.
Cc1nnc2n(C3CCCCC3)c(=O)c3c4c(sc3n12)COC(C)(C)C4	/	.	/	.	/
Cc1ccc(-c2c3c([nH]c(=S)c2C#N)CCCC3)o1	?	/	13µM	/	.
COc1ccccc1-c1nnc(NC(C)=O)s1	25µM	.	.	.	.
CCCCOC(=O)Nc1nnc(-c2ccccc2OC)s1	10µM	.	.	.	.
C#CCOC(=O)c1ccccc1C(=O)n1nnc2ccccc21	.	.	?	.	.
CN(C)c1ccc(/C=[N+](\[O-])C2SC(=S)N(C)C2(C)C)cc1 (stereo not given)	.	1.7e-08M	.	2.1e-08M	.
Cc1ccc2c(CNCc3ccco3)cc(=O)oc2c1	.	.	.	?	.
Cn1c(/N=C/c2cc(Cl)ccc2O)nc2ccccc21	.	?	.	?	.
O=C(c1ccco1)N1CCCC(c2ccccc2)C1 (stereo not given)	.	?	.	1.1e-08M	.
Cc1nn(-c2ccc(S(=O)(=O)O)cc2)c(O)c1N=Nc1ccc(-c2ccc(N=Nc3ccc4c(S(=O)(=O)O)cc(S(=O)(=O)O)c(N)c4c3O)c(O)c2)cc1O.[Cu].[Cu]	1µM	.	.[11.4 µM]	.	.[11.5 µM]
SMILES	HSD17B inh	4MU fluor	HADH2 inh	A350 fluor	AID923
CC(C)c1nnc(NC(=O)CCS(=O)(=O)c2nc(-c3cccs3)cc(C(F)(F)F)n2)s1	.	.	.	.	.
COc1ccc([N+](=O)[O-])c2c1CCN2C(=O)CC[C@H](N)C(=O)O	.	/	.	/	.
Cn1c(SCc2ccccc2)nnc1-c1ccncc1	.	3.7e-08M	.	4e-08M	.
CC(=O)N1C2CCCCC2S[C@H]2CCCCC21 (stereo not given in full)	.	1e-08M	.	?	.
CC(C)CCn1c(CN2CCN(Cc3ccccc3)CC2)nc2c1c(=O)[nH]c(=O)n2C	.	.	.	?	.
COc1ccccc1-c1cc(C(=O)Nc2cc(C)on2)no1	.	.	.	.	.
COC1Cc2ccccc2N(C(=O)N2CCN(CCO)CC2)c2ccccc21 (stereo not given)	.	4.7e-08M	.	1.2e-08M	.
C=CC(=O)OCCCC	.	/	.	/	.
COC(=O)CSc1nc(N2CCCCC2)c2c(c1C#N)CCCC2	?	.	.	.	.
C=CCNC(=O)c1sc(=S)n(-c2ccc(C(=O)OCC)cc2)c1N	?	.	3.2µM	.	.
FC(F)(F)c1ccc(CN2C[C@@H]3C(c4ccc(Cl)nc4)C4(c5ccccc5)CC3(C4)[C@H]2c2ccccc2)cc1 (stereo not given in full)	.	/	/	/	.
Cc1ccc2c(c1)[nH]c1c(N3CCN(Cc4ccccc4)CC3)ncnc12	?	.	.	.	.
O=C(NCc1ccco1)c1ccc2c(=O)n(CCC3=CCCCC3)c(=O)[nH]c2c1	32µM	.	.	.	.
COCCN(Cc1cc2cc3c(cc2[nH]c1=O)OCO3)C(=O)c1cccs1	?	2.1e-07M	?	3.2e-07M	.
CCOc1cc(C2CC(=O)Nc3cc(C)c(C)cc32)ccc1O (stereo not given)	.	.	.	.	.
